The values below come from PubChem BioAssay.

Several values for one entry are separate records, joined by “and”; a condition that tells them apart may be missing. Identical values can stand only once. Inconclusive results are not listed. For part of these data: Entries with a potency or affinity are not part of this list. More than one record can exist for a structure, and the calls need not agree. Activity calls are given as the source filed them. Unless noted, how the calls were made is not given here.

The nature of test [1]: blockers of polyQ-driven CASP3 activation – cell-based (AID 1583). As to conditions: polyglutamine-induced caspase-3 activation, cell assay; stronger effect = higher value;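 tested at 10 µM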.
Test [2] in a line: yeast 75Q aggregation reduction – 75Q-TubU reporter (AID 1593). As to conditions: Yeast 75Q polyglutamine aggregation reporter.
Test [3] in a line: restoration of touch response, mutant HTT neurons – whole organism, C. elegans mechanosensory neurons, N-terminal huntingtin (AID 1599). Particulars: C. elegans polyQ-huntingtin mechanosensory neurons, stronger effect = higher value.
Test [4] is described as follows: blockers of cytochrome c efflux from mitochondria – biochemical, purified mitochondria (AID 1603).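 Further: mouse liver mitochondria challenged with calcium chloride; signal normalized to the plate average as 100%.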 Particulars: stronger effect = lower value.
Test [5] in a line: polyglutamine aggregate formation blockers (AID 1604). Particulars: polyglutamine-induced protein aggregation inhibition assay; stronger effect = higher value; tested at 2.5 µM.
Test [6] is described as follows: rescue of PC12 cells from polyQ htt toxicity – LDH release (AID 1610). As to conditions: PC12 mutant huntingtin toxicity, final LDH at 4 uM, stronger effect = lower value. (In general: Release of lactate dehydrogenase indicates damage to the cell membrane.)
A short description of test [7]: glutamate transport activators, MN-1 cells, MN-1 cell line (AID 1612).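 Further: tested at 1 µM final; 0% = mean of DMSO vehicle wells on each plate; positive means more glutamate uptake than control and negative means less.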 As to conditions: MN-1 motor neuron cells, stronger effect = higher value.
The nature of test [8]: 75Q-TubH aggregate inhibition, S. cerevisiae, yeast (AID 1616). As to conditions: S. cerevisiae 75Q-TubH polyglutamine aggregation suppression; stronger effect = higher value.
A short description of test [9]: viability loss with induced miR-34 in A549 – imaging, A549 dox-inducible miR-34, nuclei and caspase counts, primary screen (AID 1347080;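 active means compounds whose cell count with miR-34 switched on is under 0.7 times the count with it off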). As to conditions: A549 miR-34 inducible, Hoechst nuclei count, 48 h.
The nature of test [10]: liver-stage malaria parasite load reduction – cell-based, known kinase inhibitor set, luminescence, hepatoma host viability (AID 624392).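 Further: infected cells incubated roughly two days before readout.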 As to conditions: Plasmodium liver stage in hepatoma cells, luciferase luminescence, concentration not given here; liver cell % of control: measured here: host liver cell viability; parasite % of control: stronger effect = lower value.
Test [11] is described as follows: MELAS cybrid and Rieske KO viability enhancers – cell-based, MELAS cybrids, Rieske KO mouse fibroblasts, CellTiter-Glo, primary screen (AID 1508586;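 active means mean z-score across replicates of 1.96 or higher in either the MELAS or the Rieske mutant cell line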;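 further: z relative to plate mean and SD of compound and empty wells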). Particulars: low glucose. In general terms: ATP-based viability assays read luminescence as a measure of living cells.
Test [12] can be described thus: P. berghei load reduction in hepatocytes – cell-based, HepG2, luciferase luminescence, HepG2 viability, primary screen (AID 624349; in the data active means parasite load remaining mostly below about 12%, no sharp cut-off; inactive means mostly above about 10%;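 further: 100% = mean of DMSO negative control wells on the same plate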). Particulars: P. berghei liver stage in HepG2, luciferase luminescence, concentration not given here; parasite load remaining: stronger effect = lower value; viability: measured here: HepG2 viability without parasites.
Test [13] concerns the target NAD(+) hydrolase SARM1 (Homo sapiens) (UniProt Q6SZW1). Kind of test: blocking NAD cleavage by SARM1 SAM-TIR – cell lysate, NAD-Glo luminescence (AID 1508614;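 active means compound whose remaining NAD level is above about 45 nM, limit read from the data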). Particulars: SAM-TIR HEK293T lysate NADase, at 1 µM, stronger effect = higher value.
Test [14] can be described thus: GFP-Q80 aggregate reduction, neuronal-like cells, cell-based, NGF-treated PC12, GFPQ80 (AID 1614).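 Further: lower means fewer inclusions and 0 means no inclusions at all.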 As to conditions: PC12 NGF-treated GFP-polyQ80 inclusion reduction.
Test [15] is described as follows: compounds altering viability of human ES cells (AID 493140).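 Further: cells exposed to compounds for four days before counting.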 As to conditions: human embryonic stem cell survival screen; stronger effect = higher value.
[16] abbreviates: stronger effect = lower value, cell number ratio, induced over uninduced.
Where [17] appears, read: measured here: relative caspase fold change +Dox/-Dox.
Setting [18] is: measured here: total cells with miR-34 induction, stronger effect = lower value.
[19] abbreviates: measured here: total cells without miR-34 induction.
[20] abbreviates: MELAS cybrid survival, CellTiter-Glo 48 h, stronger effect = higher value.
[21] abbreviates: Rieske KO mouse fibroblast survival, CellTiter-Glo 72 h.

Sequence of NAD(+) hydrolase SARM1 (Homo sapiens) (Q6SZW1 whole entry, looked up): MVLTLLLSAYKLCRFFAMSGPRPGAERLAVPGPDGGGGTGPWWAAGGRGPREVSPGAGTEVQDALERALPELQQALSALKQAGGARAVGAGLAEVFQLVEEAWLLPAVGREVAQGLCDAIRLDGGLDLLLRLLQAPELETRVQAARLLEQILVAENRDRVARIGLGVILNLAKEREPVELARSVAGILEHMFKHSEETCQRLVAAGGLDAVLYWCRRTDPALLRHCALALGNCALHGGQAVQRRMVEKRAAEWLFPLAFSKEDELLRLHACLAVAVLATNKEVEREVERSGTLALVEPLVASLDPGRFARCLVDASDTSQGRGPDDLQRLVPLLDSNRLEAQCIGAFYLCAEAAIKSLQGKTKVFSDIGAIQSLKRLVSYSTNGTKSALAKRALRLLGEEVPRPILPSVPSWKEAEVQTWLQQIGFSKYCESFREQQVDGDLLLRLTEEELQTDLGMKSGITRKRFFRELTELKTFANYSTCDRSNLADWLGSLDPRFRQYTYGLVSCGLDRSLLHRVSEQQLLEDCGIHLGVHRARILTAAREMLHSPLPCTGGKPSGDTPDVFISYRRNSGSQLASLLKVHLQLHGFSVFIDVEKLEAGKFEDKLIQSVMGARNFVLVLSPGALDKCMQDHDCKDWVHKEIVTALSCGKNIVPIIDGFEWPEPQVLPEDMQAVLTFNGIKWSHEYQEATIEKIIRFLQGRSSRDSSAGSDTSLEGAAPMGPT

As to `CC(Cc1ccc(O)c(O)c1)C(C)Cc1ccc(O)c(O)c1` (stereo unspecified), the inhibition in [1] is -3.14%. This molecule also yielded a score in test [2] of 0.83. The rescue above control in test [3] was -2.86. The cytochrome c release ratio in test [4] amounted to 3.11. Besides, the inhibition of aggregation in test [5] was -17%. In addition, the normalised LDH release in test [6] was found to be 0.415. The same molecule displayed a glutamate uptake change in test [7] of 67.2%. This molecule yielded an aggregation suppression score in test [8] of 0.665. For the same molecule, the fold change in [9] (setting [16]) was 1.04 (inactive); in test [9] (setting [17]) it was 1.01. Also, the results for the cell count in test [9] (setting [18]) and in test [9] (setting [19]) were 5990 and 5750, respectively.
On to `CN(C)CCC(CSc1ccccc1)Nc1ccc(S(=O)(=O)NC(=O)c2ccc(N3CCN(Cc4ccccc4-c4ccc(Cl)cc4)CC3)cc2)cc1[N+](=O)[O-]` (stereo unspecified), for which, in test [10], the liver cell % of control was 65.5% and 90.4% and 88.4%. Also, the parasite % of control in [10] is 27.6% (inactive) and 29.4% (inactive) and 37% (inactive). The values for the fold change in test [9] (setting [16]) and in [9] (setting [17]) were 0.995 (inactive) and 0.778, respectively. Also, the cell count in [9] (setting [18]) amounted to 5830; in [9] (setting [19]), 5860. Besides, the z-score was -0.297 (inactive) in [11] (setting [20]) and -2.14 in [11] (setting [21]).
Take `O=[N+]([O-])OCC(CO[N+](=O)[O-])O[N+](=O)[O-]`: the parasite load remaining in test [12] was 15.2% (inactive). In addition, the viability in [12] turned out to be 94.3%. Besides, the fold change in [9] (setting [16]) was 0.846 (inactive); in test [9] (setting [17]), 4.5. Further, the figures for the cell count in [9] (setting [18]) and in test [9] (setting [19]) were 10800 and 12700, respectively. Further, in [13], the remaining NAD was 10 nM (inactive).
Consider `CCN(CC)CCNC(=O)c1c(C)[nH]c(C=C2C(=O)Nc3ccc(F)cc32)c1C`, for which, in [10], the liver cell % of control was 117% and 132% and 81.2%. The parasite % of control in [10] was 0.0958% (inactive) and 0.227% (active) and 376% (inactive). Besides, the fold change is 0.743 (inactive) in test [9] (setting [16]) and 1.2 in test [9] (setting [17]). Also, the cell count turned out to be 2230 in test [9] (setting [18]) and 3000 in test [9] (setting [19]). Further, the z-score in test [11] (setting [20]) is -0.621 (inactive); in test [11] (setting [21]) it was -1.61.
For `Cc1ccccc1-n1c(Cn2nc(-c3cccc(O)c3)c3c(N)ncnc32)nc2cccc(C)c2c1=O`, the liver cell % of control in [10] was 93.6% and 86.4% and 105%. Also, in [10], the parasite % of control was 34.6% (inactive) and 44.4% (inactive) and 71.3% (inactive). Besides, the values for the fold change in [9] (setting [16]) and in [9] (setting [17]) were 0.979 (inactive) and 0.801, respectively. Moreover, the cell count was 7710 in test [9] (setting [18]) and 7880 in test [9] (setting [19]). Further, the z-score in [11] (setting [20]) is -0.245 (inactive); in test [11] (setting [21]) it was -0.436.
For `NC[C@@H]1O[C@H](O[C@H]2[C@@H](O)[C@H](O[C@@H]3[C@@H](O)[C@H](N)C[C@H](N)[C@H]3OC3O[C@H](CO)[C@@H](O)[C@H](O)[C@H]3N)O[C@@H]2CO)[C@H](N)[C@@H](O)[C@@H]1O` (stereo partly specified), the parasite load remaining in [12] is 69.5% (inactive). The viability in test [12] stood at 103%. For the same molecule, the values for the fold change in test [9] (setting [16]) and in test [9] (setting [17]) were 0.833 (inactive) and 1.19, respectively. Further, the cell count in test [9] (setting [18]) was determined as 8720; in test [9] (setting [19]), 10500. The z-score in [11] (setting [20]) was 0.673 (inactive); in [11] (setting [21]) it was -0.125.
Regarding `CC1(C)S[C@@H]2[C@H](NC(=O)[C@H](NC(=O)N3CCNC3=O)c3ccccc3)C(=O)N2C1C(=O)O` (stereo partly specified), the inhibition in test [1] turned out to be 10.9%. The score in test [2] turned out to be 1.31. Besides, the rescue above control in test [3] is -2.48. In addition, the cytochrome c release ratio in test [4] stood at 1.14. In addition, the inhibition of aggregation in test [5] was determined as 54.5%. The molecule also returned a glutamate uptake change in test [7] of 7.74%. Also, the inclusion score in [14] turned out to be 2. In test [8], the aggregation suppression score came to 1.29. Besides, the survival in test [15] is 4.75 (inactive). Moreover, in [12], the parasite load remaining was 188% (inactive) and 42.9% (inactive). The viability in [12] was 87.9% and 114%. Further, the fold change is 0.882 (inactive) in test [9] (setting [16]) and 3.93 in test [9] (setting [17]). Further, the cell count in test [9] (setting [18]) was 12000; in [9] (setting [19]) it was 13600.

In general, inhibition refers to the relative decrease from the control value, in per cent. In general, viability refers to a read-out of living cells in per cent, often relative to untreated cells.
